Our source for the max response values is PubChem BioAssay AID2314 (National Center for Advancing Translational Sciences (NCATS), 2010).

Molecules are shown by their SMILES. Hit rate of the full screen: of about 300,000 compounds, about 37,000 (12%) were called active. This excerpt belongs to a sample that is enriched for actives. A number with no mark means an inactive call. Rule as the data show it: active = max response mostly above about 13% (no sharp cut-off); inactive = mostly below about 14%.

The nature of the test: Cycloheximide Counterscreen for Small Molecule Inhibitors of Shiga Toxin. Also: read at 38.3 µM for the half of the compounds with a filed dose; 0% is about no effect. The settings on record: cell reporter, cycloheximide protein synthesis inhibition counterscreen; stronger effect = higher value.
As for `COc1ccc(CCNC(=O)C2CCCN(Cc3nc(-c4cccc(Cl)c4)oc3C)C2)cc1OC` (configuration not stated), the max response is 6.92%.
To `Cc1occc1C(=O)NNC(=S)NCC(C)C` belongs -3.12%; to `OCC1(Cc2ccccc2)CCN(Cc2cc3ccccc3o2)CC1`, 1.07%; to `Cc1ccsc1C(=O)N/N=C/c1ccc([N+](=O)[O-])cc1`, 55% (active).
To `COC(=O)c1sc(N2CCN(Cc3ccccc3)CC2)nc1N` belongs -1.52%.
For the molecule `O=C(Nc1ccc(-c2ccc3nncn3n2)cc1)C1CCCCC1`, the max response was 16% (active).
The figure for `COC(=O)c1cc(C(=O)NC(C)C2CC3CCC2C3)cc([N+](=O)[O-])c1` (configuration not stated) is -12.3%; for `Cc1ccc(Cn2ccc(NC(=O)C3C4CCC(C4)C3C(=O)O)n2)cc1` (configuration not stated) it is 1.94%; for `CCCCOc1ccc(CSC(=N)N)cc1[N+](=O)[O-]` it is -3.27%.
To `CC(=O)[C@@]12O[C@@H]1C[C@H]1[C@@H]3CC[C@H]4C[C@@H](O)CC[C@]4(C)[C@H]3CC[C@@]12C` belongs -5.5%.
To `Cc1cccc(C(=O)Nc2ccccc2C(=O)NCc2cccnc2)c1` belongs -1.87%; to `CC(C)(C)NC(=O)NC(=O)COC(=O)Cc1ccc(Cl)cc1Cl`, 2.66%; to `N#Cc1ccc(CSc2ncccn2)cc1`, 19.6% (active).
On to `C/C(=N/NC(=O)c1ccn(C)n1)c1ccncc1`, for which the max response was 51.6% (active).
To `Cc1ccc2c(c1)-c1c(ssc1=S)C(C)(C)N2C(=O)CN1C(=O)c2ccccc2C1=O` belongs -4.7%; to `CCOc1nc(-c2ccc(OC)cc2)ccc1-c1noc(-c2cc(OC)c(OC)c(OC)c2)n1`, 8.08%.
As for `Cc1ccc(C)c(NC(=O)c2ccc3nccnc3c2)c1`, the max response was 5.91%.
The figure for `CN(C)c1ccc(CNC2C3CC4CC(C3)CC2C4)cc1` (configuration not stated) is -2.32%.
To `COc1ccccc1NC(=O)/C=C/C(=O)O` belongs -1.17%.
The figure for `Cc1ccc(S(=O)(=O)N2CCC(=O)N([C@H](COCc3ccccc3)Cc3ccccc3)CC2)cc1` is 7.08%.
In the case of `COc1ccc(NC(=O)CCn2ccnc2)c(OC)c1`, the max response was -2.17%.
The figure for `Cc1nnc(N/N=C/c2cccs2)[nH]c1=O` is -2.07%.
The figure for `COc1ccc(COC(=O)c2ccc(Cl)c(S(=O)(=O)N3CCOCC3)c2)cc1F` is 6.51%; for `COc1ccc(CNC(=O)CN(c2ccc(OC)c(Cl)c2)S(=O)(=O)c2ccc(C)cc2)cc1` it is 6.81%.
The figure for `Cc1ccc(C(=O)Nc2ccccc2C(=O)NC2CCCCC2)cc1S(=O)(=O)N1CCOCC1` is 12%; for `COc1cccc(-c2nnc(SCCOc3ccc4c(C)cc(=O)oc4c3)o2)c1` it is -1.4%; for `CC(C)OCCCNC(=S)N1CCC(C(=O)c2ccc3c(c2)OCCO3)CC1` it is -2.67%.
For `Cc1ccc(CC(=O)Nc2cccc(C#N)c2)cc1`, the max response is 14.1%.
For `O=C(CCNC(=O)C1CCN(S(=O)(=O)c2ccccc2)CC1)NC1CC1`, the max response was 11.4%.
The figure for `CC(=O)/C(=N\Nc1ccc(Cl)cc1Cl)Sc1cccc2cccnc12` is 19.1% (active); for `CCCN(CC1COc2ccccc2O1)C(=S)Nc1ccc(C)cc1` (configuration not stated) it is -5.79%.
The figure for `Cc1ccc(-c2nc(C)sc2CC(=O)OCC(=O)Nc2c(F)cccc2F)cc1` is 1.62%; for `Cc1cc(C(=O)N/N=C/c2ccc(N3CCOCC3)cc2)c(C)o1` it is 26.5% (active); for `CCCCCC(=O)NC(=S)NNC(=O)c1ccc([N+](=O)[O-])cc1` it is 0.94%.
To `COCc1ccc(C(=O)N2CCc3c([nH]c4ccccc34)C2c2ccccn2)s1` (configuration not stated) belongs -4.02%; to `COc1ccc(N2CCN(C3CC(=O)N(c4ccc5c(c4)OCCO5)C3=O)CC2)cc1` (configuration not stated), 1.96%; to `O=C(/C=C/Nc1ccc(S(=O)(=O)Nc2cnc3ccccc3n2)cc1)c1cccnc1`, 19.6% (active).
`O=S(=O)(NC1CCCC1)c1ccc(-n2cnnn2)cc1`: the max response is -3.31%.
The figure for `CCCC(C)NC(=O)C1CCN(C(=O)C2CC(=O)N(c3ccc(C)cc3)C2)CC1` (configuration not stated) is -4.68%; for `CCOc1ccc(C(=O)Nc2ccc(S(=O)(=O)NCC3CCCO3)cc2)cc1OCC` (configuration not stated) it is -3.06%.
Regarding `CC(CN1CCOCC1)c1ccccc1` (configuration not stated), the max response is 2.67%.
The figure for `COc1ccc(C2(C)NC(=O)N(CC(=O)c3ccc4c(c3)OCO4)C2=O)cc1` (configuration not stated) is 1.46%.
The figure for `COc1ccc2c(c1OC)C(=O)N(c1ncn[nH]1)C2` is 2.6%; for `Cc1[nH]c2c(C(=O)N3CCCC(CCC(=O)NCc4ccccc4F)C3)cccc2c1C` (configuration not stated) it is 18.9% (active); for `Cc1ccc(C(=O)Nc2nc(N)n(-c3ccccc3)n2)cc1` it is 20.3% (active).
Regarding `CC[C@@H](C)[C@H](NC(=O)CCc1c(C)c2cc3c4c(oc3c(C)c2oc1=O)CCCC4)C(=O)O`, the max response was 9.7%.
To `CC(C)Nc1ccc(-n2nc3ccccc3[n+]2[O-])cc1` belongs 25.2% (active).
The figure for `CN1CCN(c2ncc3c(n2)CC(c2ccccc2F)CC3=O)CC1` (configuration not stated) is -2.88%.
The figure for `O=C(N/C(=C/c1ccc(Cl)cc1)C(=O)N1CCCCC1)c1ccco1` is -0.943%; for `CCCOc1ccc(-c2nc(N)n[nH]2)cc1` it is 27.8% (active).
Consider `O=C(O)c1ccccc1NC(=O)c1ccccc1-c1ccccc1C(=O)O`, for which the max response is 1.58%.
To `CC(=O)c1cc(C#N)c(SCC(=O)C(C)(C)C)nc1C` belongs 55.2% (active).
As to `O=C(CN1C(=O)c2ccccc2C1=O)NCc1ccc(C(=O)O)cc1`, the max response was -4.14%.
To `Cc1ccc(-c2csc(N3CCN(c4cc5c(cc4Cl)nc(-c4ccncc4)n5CCOCCO)CC3)n2)cc1` belongs -1.79%; to `C/C(=N\NS(=O)(=O)c1ccc(Br)cc1)c1cccs1`, -1.14%; to `COC(=O)c1ccc(CSc2nncn2N)cc1`, 2.72%.
For the molecule `O=C(c1cccs1)N(Cc1cc2ccccc2[nH]c1=O)CC1CCCO1` (configuration not stated), the max response was -1.8%.
Take `CC(=O)C1C(c2ccc(Cl)cc2)NC(=O)NC1(O)C(F)(F)F` (configuration not stated): the max response is -2.92%.
`CC(Sc1nnnn1C1CCCCC1)C(=O)O` (configuration not stated): the max response is 5.78%.
The figure for `CCc1nnc(NC(=O)[C@@H](NC(=O)c2cccc(C)c2)C(C)C)s1` is -2.22%; for `Cc1ccc(S(=O)(=O)N(Cc2ccc(Cl)cc2)c2ccccc2C(=O)NCc2cccnc2)cc1` it is 7.18%; for `COc1ccc(C(=O)N/N=c2\oc3ccccc3cc2C(N)=O)cc1` it is 45%.
For `Cc1nccc(-c2ccc(-n3c(C)ccc3C)cc2)n1`, the max response was 1.97%.
As for `O=C(C(NS(=O)(=O)c1cccc2nsnc12)c1ccccc1)N1CCN(c2ccccc2)CC1` (configuration not stated), the max response was 4.26%.
The figure for `CCNC(=O)CCc1nc(-c2ccc(C)cc2)no1` is 18.6% (active); for `CC(=O)c1cccc(NC(=S)N2CCN(S(C)(=O)=O)CC2)c1` it is 3.24%; for `Cc1ccc(-n2nc3ccc(NC(=O)/C=C/c4ccco4)cc3n2)cc1C` it is 30.3%.
Regarding `CCC(C)[C@H]1COCCS(=O)(=O)N1Cc1ccc(C)cc1` (some centres not stated), the max response was 1.06%.
`COc1ccc(Cc2nnc(NC(=O)Cc3cccs3)s2)cc1`: the max response was 12.7%.
`O=C(COc1cccc(-n2cnnn2)c1)NCCC1=CCCCC1`: the max response is 0.68%.
To `Cc1ccc(OCC(=O)Nn2cnc3ccccc32)cc1` belongs 8.71%.
To `CN(C)Cc1c(C#N)c2ccccc2n1C` belongs -3.13%; to `CN(C)CCNc1ccc(-c2n[nH]c(=O)c3ccccc23)cc1[N+](=O)[O-]`, -2.5%; to `CC1(C)SC2C(NC(=O)COc3ccccc3)C(=O)N2C1C(=O)O` (configuration not stated), -0.647%.
The figure for `COc1ccc(-c2cc(C(=O)NC(C(=O)O)C(C)C)c(C)o2)cc1OC` (configuration not stated) is 28.2% (active); for `Cc1cccc(NC(=O)c2sc3nc4c(c(-c5ccco5)c3c2N)CCC4)c1` it is 20.8%; for `CCCNC(=O)CCn1nc(-c2ccccc2)c2ccccc2c1=O` it is -3.01%.
As to `COCCCNC(=O)c1ccc2c(c1)ncn2-c1ccccc1OC`, the max response was 10.4%.
The figure for `COC(=O)c1cccnc1NC(=S)NC(C)C` is 3.9%; for `COCCn1c(C)cc(C2=NNC(=Nc3ccc(F)cc3)SC2)c1C` it is 31.2% (active).
The figure for `O=C1N(Cc2ccc3c(c2)OCO3)c2ccccc2C1(O)c1c[nH]c2ccccc12` (configuration not stated) is -2.27%; for `CC(=O)c1sc2nc(SCC(=O)N3CCCCC3)[nH]c(=O)c2c1C` it is -3.21%; for `COc1cccc(NC(=O)CS(=O)(=O)c2cn(CC(=O)N3CCOCC3)c3ccccc23)c1` it is -5.36%.
To `O=C(Nc1ccc(F)c(Cl)c1)C1CCN(S(=O)(=O)c2cccnc2)CC1` belongs -6.06%; to `Cc1cc(S(=O)(=O)c2cc3ccc(O)c(C)c3oc2=O)ccc1F`, -4.92%; to `COc1cccc(C(=O)c2sc3nc(-c4ccccc4)cc(C(F)(F)F)c3c2N)c1`, 10.5%.
Take `COc1ccc(CCNC(=O)c2ccco2)cc1`: the max response is 33% (active).
To `O=C(CN1C(=O)c2ccccc2S1(=O)=O)NC1CCCCC1` belongs 3.93%.
Take `COc1cc(C(=O)N2CCN(C)CC2)cc(OC)c1OC`: the max response was -1.54%.
To `S=C(NCCc1ccccc1)N1CCn2cccc2C1c1ccncc1` (configuration not stated) belongs 6.15%.
The figure for `O=C(NC1CC1)C1=C[C@H](c2c[nH]c3ccccc23)C[C@H](OCc2ccc(CO)cc2)O1` is 16.2% (active); for `Cc1ccccc1NC(=O)Cn1cc(C(=O)C2CC2)c2ccccc21` it is -4.37%.
